# Lassa entry inh: blocks Lassa virus binding to or entry into cells. Lassa virus pseudotype entry inhibition, cell reporter. Potency, µM (top dose mostly 37.9 µM), without a hit: at the highest dose activity change, negative = inhibition, usual class: inhibitors. AID 540256. 300,000 tested, 1.2% active; calls by dose curve; tested in HEK293 cells; note: potency is the fitted concentration of half-maximal effect; nearly all actives have a fitted effect of over 50% in size
# MARV entry inh: inhibitors of Marburg virus binding or cell entry; 300,000 tested, 1.8% active; Potency, µM (top dose mostly 37.8 µM), without a hit: top-dose activity change, negative = inhibition, usual class: inhibitors; Marburg virus pseudotyped entry inhibition, cell reporter; calls by dose curve; tested in HEK293 cells; note: potency is the fitted concentration of half-maximal effect
# Vaccinia mCherry: inhibitors of vaccinia virus infection (mCherry reporter signal) | 310,000 tested, 0.63% active | Vaccinia virus mCherry reporter infection, fluorescence | AID 720579 | Potency, µM (doses to about 36.5 µM), without a hit: top-dose activity change, negative = inhibition, actives largely listed as inhibitors; calls by dose curve; tested in A549 cells; note: potency is the fitted concentration of half-maximal effect; nearly all actives have a fitted effect of over 35% in size
# Vaccinia Venus: vaccinia inhibition (Venus reporter) | 330,000 tested, 0.46% active | Potency, µM (highest dose often 36.5 µM), without a hit: at the top dose activity change, negative = inhibition, most hits filed as inhibitors | Vaccinia virus Venus reporter expression, fluorescence; calls by dose curve; tested in A549 cells; note: potency is the fitted concentration of half-maximal effect; nearly all actives have a fitted effect of over 30% in size
# FMDV antiviral: blocks foot and mouth disease virus. FMDV antiviral cell-based qHTS. Potency, µM (doses to about 57.9 µM), for inactives: top-dose activity change, negative = inhibition, usual class: inhibitors. 410,000 tested, 1.2% active; calls by dose curve; tested in HEK293T cells; note: read-out not given here; potency is the fitted concentration of half-maximal effect; nearly all actives have a fitted effect of over 45% in size
# HCMV antiviral: human cytomegalovirus inhibition; HFF cells, HCMV-luciferase reporter, 72 h; active compounds read low; activity change, negative = inhibition, % at 57.5 µM; 410,000 tested, 4.5% active; in the data active = activity change below about -60%; inconclusive = no clear call, values can overlap the other calls; inactive = above about -39%
#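 Two-dose cell screen: HFF monolayers treated with compounds and infected with luciferase-expressing HCMV at 1 PFU/cell, 72 h at 37C, then lysed for luciferase measurement.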
# Active calls of the source: *; i = inactive; ? = inconclusive; . = not tested or not shown; ! = not confirmed by another sample; [ ] = dose if it differs, or a comment. Compounds with a hit are over-represented: about 6.5% of the library has one in this group of screens. % is set by controls: 0 for no effect and ±100 for the full control effect.
SMILES,Lassa entry inh,MARV entry inh,Vaccinia mCherry,Vaccinia Venus,FMDV antiviral,HCMV antiviral
Cc1nc(C(=O)NNC(=O)c2c(-c3c(Cl)cccc3Cl)noc2C)cs1,?,1.58µM*,?,?,?,?
CCN1CCc2c(sc(NC(=O)CSc3ccccc3)c2-c2nc3ccccc3s2)C1,-27.1%[46.1 µM],.,-19.6%[7.34 µM],-19.5%[7.34 µM],-12.6%,57.4
O=C(O)c1ccc(N/N=C/c2cc(Br)cs2)cc1,?,5.01µM*,3.1%,7.9%,-72.4%,-32.7
CC1CCc2c(sc3nnn(Cc4cccc(C(=O)OC(C)C)c4)c(=O)c23)C1 (centres undefined),?,-1.5%[46.1 µM],3.5%,-2.6%,-17.3%,-0.4
COc1ccc(C(=O)N2CCC3(CCN(Cc4ccncc4)CC3)CC2)cc1,.,.,.,.,3.3%,.
Cc1oc(=O)c(NC(=O)c2cccc(Cl)c2)cc1C(=O)c1ccccc1,-17.1%,?,.,.,-20.5%,-84.3*
CCN(c1ccc(OC)cc1)c1ncnc2nc[nH]c12,.,.,-13.7%,-12.3%,0.0%,-88.2*
C=CCNC(=S)Nc1cc(C)ccn1,-2.1%,4.6%[14.2 µM],-17.7%,-9.6%,-7.0%,-83.4*
Cc1cc(-c2ccc(N=Nc3c(S(=O)(=O)O)cc4cc(S(=O)(=O)O)cc(N)c4c3O)c(C)c2)ccc1N=Nc1c(S(=O)(=O)O)cc2cc(S(=O)(=O)O)cc(N)c2c1O,?,15.8µM*,.,.,.,.
S=c1[nH]nc(-c2ccc(Cl)cc2)n1-c1ccc(Cl)cc1,27.4%,10.0%,-12.9%,-15.6%,-20.8%,6.6
CCOC(=O)C1CCCN(C(=O)c2[nH]c(C(F)(F)F)nc2-c2ccccc2)C1 (centres undefined),.,.,9.5%,-8.1%,-8.1%,0.9
CN(C(=O)c1cccc(NC(=O)Cc2ccc(NC(=O)C3CCCN(C(=O)CCc4ccccc4)C3)cc2)c1)C1CCC1 (centres undefined),.,.,?,?,17.8µM*,-32.2
Cc1cccc(Oc2ccccc2NC(=O)CSCC(=O)Nc2cc(C)on2)c1,?,3.55µM*,-26.6%,-3.5%,?,?
CCc1c(C)nc2ncnn2c1N1CCC(C(=O)Nc2ccc(C)cc2)CC1,-24.8%,?,-10.1%,-27.7%,-23.6%,-86.0*
CSc1nc(C2CC2)cc(-c2cccs2)c1C#N,3.2%,10.2%,-17.8%,-27.5%,.,-102.0*
CCOC(=O)CCNC(=O)CCc1nnc(CCCc2ccccc2)o1,18.8%[46.1 µM],4.1%[46.1 µM],-18.6%,-14.1%,36.7%,34.4
CN1C2CCC1C(C(=O)Oc1ccccc1)C(c1ccc(Cl)cc1)C2 (centres undefined),.,.,.,.,.,-76.7*
Cc1cc(C)c(NC(=O)Cn2c(=O)n(Cc3ccc(C(=O)NCc4ccco4)cc3)c(=O)c3sccc32)c(C)c1,?,-26.7%[46.1 µM],0.3%[7.34 µM],-4.4%[7.34 µM],-2.9%,-75.6*
CCOC(=O)C1=C(N)Oc2cc(O)ccc2C1c1ccccc1 (centres undefined),.,.,.,.,?,-29.3
O=C(Cn1c2ccc(F)cc2c2nc3n(c(=O)c21)CCS3)Nc1ccc(Cl)cc1F,-12.1%,?,-1.8%,-5.9%,?,?
CC(CCN1CCCc2nc(C)c(C)cc21)=NOC[C@@H](C)[C@H](OCc1ccccc1)C(C)C,.,-23.6%[14.2 µM],.,.,.,.
COc1ccc(/C=C/C(=O)NCC(=O)N2CCC(N(C)CCN3CCOCC3)CC2)cc1OC,-9.2%,21.2%,.,.,-14.2%,-16.4
Cc1cc(C)nc(S[C@@H]2C[C@@H](C(=O)N3CCCN(C)CC3)N(Cc3cc(F)ccc3F)C2)n1,.,.,-12.5%,-5.6%,-3.8%,.
O=C1/C(=C/c2ccc(N3CCOCC3)o2)SC(=Nc2ccccc2)N1CCc1c[nH]c2ccccc12,7.08µM*,?,?,19.5%,-15.7%,.
O=C(C1CCCN(c2ncnc3c2nc2n3CCCCC2)C1)N1CCN(c2cccc(Cl)c2)CC1 (centres undefined),.,.,.,.,?,-28.9
SMILES,Lassa entry inh,MARV entry inh,Vaccinia mCherry,Vaccinia Venus,FMDV antiviral,HCMV antiviral
Cc1cc(OCCCSc2nc(-c3ccc(C(C)(C)C)cc3)nc3cc(=O)[nH]n23)ccc1Cl,-8.3%[46.1 µM],.,-5.4%[7.34 µM],-13.7%[7.34 µM],-15.8%,-63.6*
COc1ccccc1OCCNC(=O)c1ccc(NC(=O)CC2SC(N3CCCC3)=NC2=O)cc1 (centres undefined),-8.6%,1.3%,-20.8%,-8.8%,-21.7%,-3.5
Cc1ccc(C)c(Nc2nc3c(S(=O)(=O)c4ccc(C(C)C)cc4)nnn3c3ccsc23)c1,?,.,-28.0%,-26.5%,-7.0%,-71.0*
COc1ccccc1-c1nnc(NC(C)=O)s1,-25.5%,-9.2%,i,-6.0%,6.3%,35.4
CC1(C(=O)NS(=O)(=O)c2ccc(Br)cc2)CCN1C(=O)C/C=C/c1ccccc1 (centres undefined),.,.,35.7%,-6.4%,-6.9%,-13.7
CC1(C(=O)Nc2ccccc2F)CCN1C(=O)Cc1cc(F)ccc1F (centres undefined),.,.,17.1%,-1.4%,-3.5%,22.4
CCC/C=C/c1ccc(CN2C(CC(C)C)C(=O)N(Cc3cn(CC4CCCCC4)nn3)CCS2(=O)=O)cc1 (centres undefined),.,.,-7.5%,-29.9%,-5.7%,-11.7
COCCCNC1=C(Cl)C(=O)c2ccccc2C1=O,25.1%[46.1 µM],-21.8%[46.1 µM],?,-20.3%,4.1%,-22.1
O=C(c1cccc(S(=O)(=O)NCc2ccccc2)c1)N1CCN(Cc2ccccc2)CC1,-16.6%,14.4%,.,-8.2%,-17.6%,-96.7*
O=C(Nc1ccccn1)c1ccc(-c2ccccc2)cc1,?,1.12µM*,7.3%,-13.7%,-68.3%,-78.3*
CC(=O)c1c(C)[nH]c(C(=O)OCC(=O)Nc2cccc(S(=O)(=O)N(C)C)c2)c1C,-5.7%[46.1 µM],0.1%[46.1 µM],i,-12.4%,-14.1%,-61.5*
CSc1oc(-c2ccc(F)cc2)nc1S(=O)(=O)c1ccccc1,2.2%,-1.6%,-14.1%,-13.2%,.,-0.4
COCCOC(=O)C1=C(C)NC(C)=C(C(=O)OC(C)C)C1c1cccc([N+](=O)[O-])c1 (centres undefined),?,5.62µM*!,-27.3%,-21.4%,-18.3%,?
CC(=O)Nc1nc(C)c(-c2csc(Nc3cccc(C(C)=O)c3)n2)s1,.,.,.,.,-8.9%,-32.4
CCn1c(N)[n+](CC(=O)Nc2ccc(SC(F)F)cc2)c2ccccc21,?,4.47µM*,?,-23.8%,-7.3%,?
COc1ccc(CC(=O)OCC(=O)NCc2ccc(C)cc2)cc1OC,-19.2%,-4.8%,i,-12.4%,-11.2%,?
Cc1cccc(NC(=O)c2cc(S(=O)(=O)N3CCc4ccccc43)cn2C)c1C,.,.,-0.2%,-19.7%,-19.6%,-4.7
COc1cc(C)nc(NC(=S)N(C)C(=O)c2ccccc2)n1,-2.9%[46.1 µM],-2.6%[46.1 µM],7.7%,0.0%,-4.8%,-4.1
COC(=O)C1CCN(Cc2ccc3c(c2)CN(C(=O)c2cc4cc(F)ccc4[nH]2)CCO3)CC1,.,.,-5.2%,1.0%,-22.1%,.
O=C(Nc1ccc2c(c1)CCC2)C1CCCN(c2ncccn2)C1 (centres undefined),21.8%,?,.,.,0.0%,122.7

# Assay outcomes from PubChem.
